Here are results for 44 compounds from publication PMC4336329 (PLoS ONE, 2015).

Molecules are shown by their SMILES. Out of some 310,000 compounds screened, about 14,000 (4.5%) showed an effect of 50% or more. The effect is printed as a negative number. The full list was thinned out, with strong results kept by preference.
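Note: peak tail current of the secondary pulse compared with the same well before compound.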

Sequence of human ether-à-go-go-related gene (hERG) potassium channel (Q12809 whole entry, looked up): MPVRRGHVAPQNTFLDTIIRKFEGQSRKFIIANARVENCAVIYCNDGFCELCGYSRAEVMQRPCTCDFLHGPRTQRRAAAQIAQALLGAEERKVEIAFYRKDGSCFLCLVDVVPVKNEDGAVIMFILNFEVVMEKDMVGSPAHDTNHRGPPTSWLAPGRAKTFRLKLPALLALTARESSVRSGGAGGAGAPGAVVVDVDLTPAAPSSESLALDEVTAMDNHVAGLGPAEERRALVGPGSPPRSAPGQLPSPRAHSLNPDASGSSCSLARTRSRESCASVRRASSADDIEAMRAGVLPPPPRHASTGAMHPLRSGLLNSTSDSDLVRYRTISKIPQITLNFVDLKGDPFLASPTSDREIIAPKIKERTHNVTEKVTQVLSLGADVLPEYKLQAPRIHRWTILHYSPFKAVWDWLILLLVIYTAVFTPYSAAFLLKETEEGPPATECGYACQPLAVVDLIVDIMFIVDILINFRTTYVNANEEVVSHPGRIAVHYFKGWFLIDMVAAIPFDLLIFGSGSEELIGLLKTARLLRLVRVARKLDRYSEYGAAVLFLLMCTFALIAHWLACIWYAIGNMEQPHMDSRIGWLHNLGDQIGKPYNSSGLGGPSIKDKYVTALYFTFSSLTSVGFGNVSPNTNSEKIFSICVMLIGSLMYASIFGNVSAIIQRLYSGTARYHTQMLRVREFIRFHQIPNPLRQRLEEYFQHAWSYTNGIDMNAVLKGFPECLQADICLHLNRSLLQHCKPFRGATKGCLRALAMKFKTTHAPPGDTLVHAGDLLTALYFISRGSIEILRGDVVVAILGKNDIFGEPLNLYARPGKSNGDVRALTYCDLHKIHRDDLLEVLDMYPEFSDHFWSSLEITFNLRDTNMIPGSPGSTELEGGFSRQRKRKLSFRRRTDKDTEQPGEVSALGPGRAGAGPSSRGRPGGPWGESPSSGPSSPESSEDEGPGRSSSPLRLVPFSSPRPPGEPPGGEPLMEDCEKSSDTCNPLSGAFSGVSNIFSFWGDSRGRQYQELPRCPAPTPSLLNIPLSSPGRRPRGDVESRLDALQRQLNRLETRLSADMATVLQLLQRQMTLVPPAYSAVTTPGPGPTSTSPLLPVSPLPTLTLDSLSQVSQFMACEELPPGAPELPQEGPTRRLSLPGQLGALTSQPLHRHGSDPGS

The experiment has as its target human ether-à-go-go-related gene (hERG) potassium channel (human, UniProt Q12809). As to the kind of experiment: primary screen, population patch clamp on CHO cells stably expressing hERG; higher = less effect of the substance.
Regarding `COc1ccc(C[C@H](N)C(=O)N[C@H]2[C@@H](O)[C@H](n3cnc4c(N(C)C)ncnc43)O[C@@H]2CO)cc1.Cl`, the “hERG current change (%, negative = inhibition) at 10uM” value is recorded as -5.25%.

Regarding `N#CCC(=O)Nc1ccc(C(=O)OCC(=O)c2ccc3c(c2)OCCO3)cc1`, the “hERG current change (%, negative = inhibition) at 10uM” value was 10.5%.

Turning to `Cn1c(=O)cc(SCC(=O)NCc2ccc(F)cc2)c2ccccc21`, the “hERG current change (%, negative = inhibition) at 10uM” value is recorded as -17.4%.

For the compound `CCc1ccc(CNC(=O)c2ccc(OC)c(OC3CCN(C(C)C)CC3)c2)nc1`, the “hERG current change (%, negative = inhibition) at 10uM” value is given as -7.31%.

On to `CC(OC(=O)Cc1n[nH]c(=O)c2ccccc12)C(=O)Nc1ccc(F)cc1Cl` (centres unmarked), for which the “hERG current change (%, negative = inhibition) at 10uM” value is listed as 2.32%.

As to `C#Cc1ccc([C@@H]2C=C(C(=O)N3CCOCC3)O[C@H](OCCCCO)C2)cc1`, the “hERG current change (%, negative = inhibition) at 10uM” value worked out at 17.3%.

Take `COc1ccc(-c2cc(C(F)(F)F)nc(N3CCOCC3)n2)cc1`: the “hERG current change (%, negative = inhibition) at 10uM” value is recorded as 18.9%.

For `CCOc1ccc(NC(=O)/C=C/c2ccccc2)c([N+](=O)[O-])c1`, the “hERG current change (%, negative = inhibition) at 10uM” value stood at -5.94%.

As to `Cc1ccc2nc(-c3ccncc3)c(NC3CCCC3)n2c1`, the “hERG current change (%, negative = inhibition) at 10uM” value is given as -54.2%.

In the case of `Nc1nnc(SCC(=O)Nc2ccccc2N2CCOCC2)s1`, the “hERG current change (%, negative = inhibition) at 10uM” value came out at 3.88%.

Take `COc1ccccc1NC(=O)CSc1nnc(Cn2nnc(-c3ccccc3)n2)n1-c1ccccc1`: the “hERG current change (%, negative = inhibition) at 10uM” value is -5.02%.

Regarding `C[C@@]12CCC=C[C@H]1[C@H](c1ccoc1)N(Cc1ccccc1)C2=O`, the “hERG current change (%, negative = inhibition) at 10uM” value is recorded as -8.15%.

For the compound `CCOC(=O)CNc1c(-c2ccc(O)cc2)nc2ccc(Cl)cn12.Cl`, the “hERG current change (%, negative = inhibition) at 10uM” value is reported as -39.7%.

In the case of `Cc1cccc(N(C(=O)Cn2nnc3ccccc32)C(C(=O)NC(C)(C)C)c2ccsc2)c1C` (centres unmarked), the “hERG current change (%, negative = inhibition) at 10uM” value is 19.7%.

For `CC(C)(CO)NCc1c(OCc2ccc(Cl)cc2)ccc2ccccc12.Cl`, the “hERG current change (%, negative = inhibition) at 10uM” value is recorded as -75.6%.

Take `CN1CCN(S(=O)(=O)c2cccc(C(=O)N3CCN(c4ccccc4F)CC3)c2)CC1`: the “hERG current change (%, negative = inhibition) at 10uM” value turned out to be -0.195%.

Consider `CCCCn1c(=NC(=O)c2ccc3c(c2)OCO3)c(C#N)cc2c(=O)n3cccc(C)c3nc21`, for which the “hERG current change (%, negative = inhibition) at 10uM” value is listed as -5.68%.

For `COc1cc(C2NC(=S)NC(c3ccccc3)=C2C(C)=O)ccc1O` (centres unmarked), the “hERG current change (%, negative = inhibition) at 10uM” value is 15.4%.

With `CCCN(Cc1ccccc1)C(=S)Nc1ccc(C(C)=O)cc1`, the “hERG current change (%, negative = inhibition) at 10uM” value came out at -12.1%.

On to `COc1cccc(C(C(=O)NC2CCCC2)N(C(=O)c2ccco2)c2ccc(-n3cnnn3)c(C)c2)c1OC` (centres unmarked), for which the “hERG current change (%, negative = inhibition) at 10uM” value was 8.33%.

Regarding `COc1cccc2cc(C(C)N(CCCN3CCOCC3)C(=S)Nc3ccccc3C)oc12` (centres unmarked), the “hERG current change (%, negative = inhibition) at 10uM” value is reported as -7.78%.

On to `O=[N+]([O-])c1ccc(N2CCN(Cc3cccc([N+](=O)[O-])c3)CC2)cc1`, for which the “hERG current change (%, negative = inhibition) at 10uM” value is -71.8%.

`O=C(CCC(=O)N1CCOc2ccccc21)NCCCc1ccccc1`: the “hERG current change (%, negative = inhibition) at 10uM” value was -17.5%.

For the compound `c1ccc(-c2[nH]ncc2CN2CCN(Cc3ccc4c(c3)OCO4)CC2)cc1`, the “hERG current change (%, negative = inhibition) at 10uM” value is -37.9%.

`CCOC(=O)C1CCCN(Cc2nc(Cc3ccccc3Cl)no2)C1` (centres unmarked): the “hERG current change (%, negative = inhibition) at 10uM” value is listed as -14.1%.

On to `c1ccc2c(c1)nc(NCc1ccc3c(c1)OCO3)n2CCN1CCOCC1`, for which the “hERG current change (%, negative = inhibition) at 10uM” value is given as -66.8%.

Take `CN(Cc1ncc[nH]1)Cc1cn(-c2ccccc2)nc1-c1ccc2c(c1)OCO2`: the “hERG current change (%, negative = inhibition) at 10uM” value is listed as -60.1%.

`OC(CNCc1ccc(F)cc1)(c1ccccc1)c1ccc(F)cc1` (centres unmarked): the “hERG current change (%, negative = inhibition) at 10uM” value came to -33.8%.

As to `CCCCSc1cc(C)nc(N)n1`, the “hERG current change (%, negative = inhibition) at 10uM” value was -1.73%.

On to `O=C(NCC(c1ccco1)N1CCc2ccccc21)c1ccccc1Br` (centres unmarked), for which the “hERG current change (%, negative = inhibition) at 10uM” value was -29.3%.

Regarding `CCOCCCNS(=O)(=O)c1ccc(NC(=O)N2c3ccccc3Sc3ccccc32)cc1`, the “hERG current change (%, negative = inhibition) at 10uM” value is 3.13%.

Take `O=C(Nc1cccc(Cl)c1N1CCCC1)c1ccc([N+](=O)[O-])o1`: the “hERG current change (%, negative = inhibition) at 10uM” value is on record as 9.6%.

`N/C(=N\OC(=O)c1cccc(C(F)(F)F)c1)c1cnccn1`: the “hERG current change (%, negative = inhibition) at 10uM” value stood at 16.7%.

Take `Cc1ccc(NC(=S)N=Nc2c(O)[nH]c3ccccc23)cc1`: the “hERG current change (%, negative = inhibition) at 10uM” value is listed as 9.41%.

On to `COc1ccc(-c2cnnc(N/N=C/c3ccc(O)c(OC)c3)n2)cc1`, for which the “hERG current change (%, negative = inhibition) at 10uM” value is recorded as -50.1%.

On to `CCOc1ccccc1NC(=O)N1CCC(NC(=O)c2ccccc2C)CC1`, for which the “hERG current change (%, negative = inhibition) at 10uM” value is recorded as -1.06%.

Turning to `COC(=O)/C=C1/SC(=NC(=O)c2ccccc2)NC1=O`, the “hERG current change (%, negative = inhibition) at 10uM” value is -13.9%.

Turning to `COc1ccccc1C(c1nnnn1C(C)(C)C)N1CCN(C(=O)c2ccco2)CC1` (centres unmarked), the “hERG current change (%, negative = inhibition) at 10uM” value is listed as -53.9%.

As to `CC(=O)Nc1cccc(-c2nc3ccccc3s2)c1`, the “hERG current change (%, negative = inhibition) at 10uM” value is -13.4%.

Consider `COc1ccc(CN(C)CCc2ccccn2)c(OC)c1OC.O=C(O)C(=O)O`, for which the “hERG current change (%, negative = inhibition) at 10uM” value turned out to be -38.9%.

For `Cc1cc(C)c2nc(-c3ccccn3)cc(C(=O)Nc3cc(C)on3)c2c1`, the “hERG current change (%, negative = inhibition) at 10uM” value is reported as 10.4%.

Take `Cc1oc(-c2cccc(C(F)(F)F)c2)nc1CN1CCN(c2ccccn2)CC1`: the “hERG current change (%, negative = inhibition) at 10uM” value was -52.5%.

With `COc1ccccc1-c1coc2c(CN3CCN(CCO)CC3)c(O)ccc2c1=O`, the “hERG current change (%, negative = inhibition) at 10uM” value was 17.7%.

Consider `O=C(CCn1nc(-c2ccc(Cl)cc2)ccc1=O)NCc1ccccn1`, for which the “hERG current change (%, negative = inhibition) at 10uM” value is recorded as -32%.
